Measured values as given in PubChem BioAssay (NCI).
This is part of a sample that, as a whole, favours compounds with a hit. Of some 83,000 tested, about 20% had one in any assay.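 Testing used 96-well plates and a 48-hour single-concentration exposure. Example: -40 means 40% of the starting cells died.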 Unmarked numbers belong to inactive results. Active and inactive are the calls of the source. How the source made its calls: active means growth percent below 10; inactive means the rest.

Test system: CAKI-1 renal
Assay: NCI-60 one-dose screen, 48 h (100 = growth as untreated, 0 = no growth, -100 = all killed)
Conditions: 10 µM unless noted

Row | Compound | growth
1 | Nc1nc(N)c2c(n1)NC(c1ccc3c(c1)OCO3)CC(c1cccc(Nc3ccncc3)c1)=N2 (stereo not given) | 78.8%
2 | CCCCCCCC/C=C\CCCCCCCCOc1ccc(CC(=O)NCC[N+]2(C)CCCC2)cc1 | 50.9%
3 | Cn1cc(-c2csc(-c3cn(CCO)c4ccc(F)cc34)n2)c2cccnc21 | 78.4%
4 | CCOC(=O)C1=CCC(n2cc(F)c(=O)[nH]c2=O)O1 (stereo not given) | 102%
5 | CC1(C)CC[C@]2(CO)CC[C@]3(C)C(=CC[C@@H]4[C@@]5(C)CCNCC(C)(C)[C@@H]5CC[C@]43C)[C@@H]2C1 | 67.3%
6 | O=C(CN1C(=O)NC2NC(=O)NC21)N/N=C/c1cccc([N+](=O)[O-])c1 (stereo not given) | 85.8%
7 | [2H]C([2H])([2H])Oc1ccc(/C=C/C(=O)/C=C(O)/C=C/c2ccc(OC([2H])([2H])[2H])c(OC([2H])([2H])[2H])c2)cc1OC([2H])([2H])[2H] | 41.3%
8 | Cc1nn(C)c2ncnc(Nc3ccccc3Br)c12 | 102%
9 | COc1cc(NC(=O)c2cncnc2Nc2ccc3c(ccn3Cc3cccc(F)c3)c2)cc(OC)c1 | 34.8%
10 | C=C1CC[C@@H]2[C@](C)(COC(C)=O)[C@H](OC(C)=O)CC[C@@]2(C)[C@@H]1CC(Nc1ccc(S(=O)(=O)Nc2nccc(C)n2)cc1)C1=CCOC1=O (stereo not given in full) | 61.4%
11 | Cc1nc2c(c(-c3ccccc3)n1)Cc1c(ccc3ccccc13)O2 | 109%
12 | CCCc1cc(CCC)n2nc(N)nc2n1 | 95.3%
13 | Clc1ccc(C2=Nn3c(nnc3-c3cc(Cl)cc(Cl)c3Cl)SC2)cc1 | 78.7%
14 | CCN(CC)CCN1C(=O)c2c(c(C)c3c(oc4cc(OC)ccc43)c2C)C1=O | 78.2%
15 | O=C1c2cccnc2C(=O)c2c1c(C(=O)OCCCN1CCOCC1)c1ccccn21 | -11.4% (active)
16 | CCCCN(CCC#N)C(N)=O | 82.7%
17 | O=C(OCC(O)(CO)C(=O)NC12CC3CC(CC(C3)C1)C2)c1ccc(Cl)cc1 (stereo not given) | 99%
18 | CC1(C)C2=C(C(=O)N1Cc1ccccc1)C(c1ccco1)N(C(=O)C1CCC1)CCN2 (stereo not given) | 91.9%
19 | CN1CC(c2ccccc2)C(C(=O)c2ccc(Br)cc2)C12C(=O)Nc1ccccc12 (stereo not given) | 63.2%
20 | Nc1ncc(-c2ccc3ncnc(N4CCc5cc(F)c(Cl)cc54)c3c2)cn1 | 15.7%
21 | CCCCCN(CCCCC)CC(O)c1c(Cl)ccc2ccccc12 (stereo not given) | 60%
22 | CNC(=O)c1cc(Oc2ccc3nc(NC(=O)NC(C)C)sc3c2)ccn1 | 91.9%
23 | Nc1ccc(Cl)c2c(=O)c3ccccc3[nH]c12 | 77.7%
24 | CNC(=O)c1cc(Oc2cccc3nc(NC(=O)Nc4ccc(F)cc4F)ccc23)ccn1 | 72.7%
25 | N#Cc1c(-c2ccc(F)cc2)cc(-c2cccc(Cl)c2)[nH]c1=O | 52.1%

Test system: A498 renal
Assay: as above
Conditions: 10 µM unless noted

Row | Compound | growth
26 | COc1ccccc1/C=C/C1=C(C)CCC(c2ccccc2OC)C1C (stereo not given) | -4.12% (active)
27 | COc1cc(OCc2cccc(-c3ccc4c(c3)OCCO4)c2C)cc(OC)c1C=O | -10.4% (active)
28 | COc1ccccc1-c1nc2ccc3[nH]ncc3c2c2c1CCCC2 | 6.87% (active)
29 | CC(=O)OCCOc1cc(Cl)c(Cl)cc1Cl | 82.8%
30 | CC1(C)CC(=O)C2=C(C1)OC(C(=O)c1ccccc1)C2c1cccc(Oc2ccccc2)c1 (stereo not given) | 49.6%
31 | CC1OC(C(=O)N2CCN(CCO)CC2)CC1COC1CCCCC1 (stereo not given) | 126% [50 µM]
32 | COc1ccccc1NC(=O)n1c(=O)cc(C)c2ccc(O)cc21 | 113%
33 | COc1ccc2c(c1)C(c1c[nH]c3ccccc13)(c1c[nH]c3ccccc13)CCO2 | 82.9%
34 | CC(C)(C)n1cc(-c2ccnc(NCCNS(=O)(=O)c3cccc4ccccc34)c2)c(-c2cccc(O)c2)n1 | 73.1%
35 | COc1cc(C2=Nc3c(N)nc(N)nc3NC(c3cccc(Nc4ccnc5cc(C(F)(F)F)ccc45)c3)C2)cc(OC)c1OC (stereo not given) | 79.8%
36 | Nc1nc(=O)n([C@H]2CC=C(CO)O2)cc1F | 75.8%
37 | CS(=O)(=O)c1ccc(/C(=N/NC(N)=S)c2ccc(F)cc2)cc1 | 82.2%
38 | O=c1n(C2OC(CO)C(O)C2O)ccc2nccn12 (stereo not given) | 95.8%
39 | Cc1c(N2CCCCC2)[nH]c2ccccc12 | 123%
40 | O=C1CCc2c(sc3[nH]c(=S)n(-c4cc(C(F)(F)F)cc(C(F)(F)F)c4)c(=O)c23)C1 | -18.2% (active)
41 | Nc1nc(N)c2c(n1)NC(c1ccc3c(c1)OCO3)CC(c1cccc(Nc3ccncc3)c1)=N2 (stereo not given) | 93%
42 | CCCCCCCC/C=C\CCCCCCCCOc1ccc(CC(=O)NCC[N+]2(C)CCCC2)cc1 | 86.4%
43 | Cn1cc(-c2csc(-c3cn(CCO)c4ccc(F)cc34)n2)c2cccnc21 | 45.3%
44 | CCOC(=O)C1=CCC(n2cc(F)c(=O)[nH]c2=O)O1 (stereo not given) | 99.9%
45 | CC1(C)CC[C@]2(CO)CC[C@]3(C)C(=CC[C@@H]4[C@@]5(C)CCNCC(C)(C)[C@@H]5CC[C@]43C)[C@@H]2C1 | 84.2%

Row | Compound | growth
46 | O=C(CN1C(=O)NC2NC(=O)NC21)N/N=C/c1cccc([N+](=O)[O-])c1 (stereo not given) | 95.8%
47 | [2H]C([2H])([2H])Oc1ccc(/C=C/C(=O)/C=C(O)/C=C/c2ccc(OC([2H])([2H])[2H])c(OC([2H])([2H])[2H])c2)cc1OC([2H])([2H])[2H] | 116%
48 | Cc1nn(C)c2ncnc(Nc3ccccc3Br)c12 | 71.4%
49 | COc1cc(NC(=O)c2cncnc2Nc2ccc3c(ccn3Cc3cccc(F)c3)c2)cc(OC)c1 | 24.3%
50 | C=C1CC[C@@H]2[C@](C)(COC(C)=O)[C@H](OC(C)=O)CC[C@@]2(C)[C@@H]1CC(Nc1ccc(S(=O)(=O)Nc2nccc(C)n2)cc1)C1=CCOC1=O (stereo not given in full) | 96.8%
51 | Cc1nc2c(c(-c3ccccc3)n1)Cc1c(ccc3ccccc13)O2 | 79.1%
52 | CCCc1cc(CCC)n2nc(N)nc2n1 | 96%
53 | Clc1ccc(C2=Nn3c(nnc3-c3cc(Cl)cc(Cl)c3Cl)SC2)cc1 | 55.9%
54 | CCN(CC)CCN1C(=O)c2c(c(C)c3c(oc4cc(OC)ccc43)c2C)C1=O | 108%
55 | O=C1c2cccnc2C(=O)c2c1c(C(=O)OCCCN1CCOCC1)c1ccccn21 | -20.2% (active)
56 | CCCCN(CCC#N)C(N)=O | 89.6%
57 | O=C(OCC(O)(CO)C(=O)NC12CC3CC(CC(C3)C1)C2)c1ccc(Cl)cc1 (stereo not given) | 102%
58 | CC1(C)C2=C(C(=O)N1Cc1ccccc1)C(c1ccco1)N(C(=O)C1CCC1)CCN2 (stereo not given) | 113%
59 | CN1CC(c2ccccc2)C(C(=O)c2ccc(Br)cc2)C12C(=O)Nc1ccccc12 (stereo not given) | 105%
60 | Nc1ncc(-c2ccc3ncnc(N4CCc5cc(F)c(Cl)cc54)c3c2)cn1 | -29.5% (active)
61 | CCCCCN(CCCCC)CC(O)c1c(Cl)ccc2ccccc12 (stereo not given) | 68.3%
62 | CNC(=O)c1cc(Oc2ccc3nc(NC(=O)NC(C)C)sc3c2)ccn1 | 51.4%
63 | Nc1ccc(Cl)c2c(=O)c3ccccc3[nH]c12 | 69.3%
64 | CNC(=O)c1cc(Oc2cccc3nc(NC(=O)Nc4ccc(F)cc4F)ccc23)ccn1 | 68.1%
65 | N#Cc1c(-c2ccc(F)cc2)cc(-c2cccc(Cl)c2)[nH]c1=O | 80.4%
